In the supplement of paper PMC6555819:

Key:
Assay in all cases: PBM binding z-score (relative to random genomic background probes); higher = stronger binding; sequences stand for … in GC…GCGATTGACAGCGTAGAATGAAGG
[1] = tested on: FXR:RXRa (NR concentration 270 nM, RXRa partner concentration 90 nM)
Method in brief: (§1)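 Regression normalization was applied to scanned fluorescence from custom Agilent 4×180K protein-binding microarrays. Before scanning, arrays were incubated 1 h with ligand-free nuclear receptor dimers, and binding was detected with antibodies against each partner (one per run). Binding z-scores use the random background probes as reference.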

[2] = tested on: LXRa:RXRa (NR concentration 270 nM, RXRa partner concentration 90 nM)
Method in brief: as §1

[3] = tested on: LXRa homodimer (NR concentration 270 nM)
Method in brief: as §1

[4] = tested on: LXRb:RXRa (NR concentration 270 nM, RXRa partner concentration 90 nM)
Method in brief: as §1

[5] = tested on: LXRb homodimer (NR concentration 270 nM)
Method in brief: as §1

[6] = tested on: PPARa:RXRa (NR concentration 270 nM, RXRa partner concentration 90 nM)
Method in brief: as §1

[7] = tested on: PPARg:RXRa (NR concentration 180 nM, RXRa partner concentration 90 nM)
Method in brief: as §1

[8] = tested on: PPARg:RXRa 270nM:90nM, anti-RXR (NR concentration 270 nM, RXRa partner concentration 90 nM)
Method in brief: as §1

[9] = tested on: PPARg:RXRa 30nM:10nM, anti-RXR (NR concentration 30 nM, RXRa partner concentration 10 nM)
Method in brief: as §1

[10] = tested on: PPARg:RXRa 90nM:30nM, anti-RXR (NR concentration 90 nM, RXRa partner concentration 30 nM)
Method in brief: as §1

[11] = tested on: PPARg:RXRa DBDmut IVT, anti-RXR (DBD mutation: RXRa K156A/R161A, NR concentration 270 nM, RXRa partner concentration 90 nM)
Method in brief: as §1

[12] = tested on: PPARg:RXRa IVT, anti-PPARg (NR concentration 270 nM, RXRa partner concentration 90 nM)
Method in brief: as §1

[13] = tested on: PPARg DBDmut:RXRa IVT, anti-PPARg (DBD mutation: PPARg1 K132A/R137A, NR concentration 270 nM, RXRa partner concentration 90 nM)
Method in brief: as §1

[14] = tested on: PPARg DBDmut IVT, anti-PPARg (DBD mutation: PPARg1 K132A/R137A, NR concentration 270 nM)
Method in brief: as §1

[15] = tested on: PPARg homodimer (NR concentration 180 nM)
Method in brief: as §1

[16] = tested on: PXR:RXRa (NR concentration 270 nM, RXRa partner concentration 90 nM)
Method in brief: as §1

[17] = tested on: PXR homodimer (NR concentration 270 nM)
Method in brief: as §1

[18] = tested on: RARa:RXR (NR concentration 270 nM, RXRa partner concentration 90 nM)
Method in brief: as §1

[19] = tested on: RARa homodimer (NR concentration 270 nM)
Method in brief: as §1

[20] = tested on: RARb:RXRa (NR concentration 270 nM, RXRa partner concentration 90 nM)
Method in brief: as §1

| Sequence | PBM binding z-score [1] | PBM binding z-score [2] | PBM binding z-score [3] | PBM binding z-score [4] | PBM binding z-score [5] | PBM binding z-score [6] | PBM binding z-score [7] | PBM binding z-score [8] | PBM binding z-score [9] | PBM binding z-score [10] | PBM binding z-score [11] | PBM binding z-score [12] | PBM binding z-score [13] | PBM binding z-score [14] | PBM binding z-score [15] | PBM binding z-score [16] | PBM binding z-score [17] | PBM binding z-score [18] | PBM binding z-score [19] | PBM binding z-score [20] |
| --- | --- | --- | --- | --- | --- | --- | --- | --- | --- | --- | --- | --- | --- | --- | --- | --- | --- | --- | --- | --- |
| ATCTCTAGGTAAAAGTTCAGTCAATCCCGAGGAT | 0.989 | 1.98 | 1.79 | 1.6 | 1.34 | 4.61 | 8.25 | 8.34 | 7.47 | 9.66 | 2.32 | 4.22 | 1.46 | 1.49 | 1.74 | 2.36 | 2.13 | 1.68 | 1.1 | 2.64 |
| ACTTACGGGTCAACGAGGTTACAGCACGCGTATA | 7.13 | 5.03 | 0.828 | 4.72 | 0.537 | 6 | 5.8 | 5.86 | 2.49 | 4.5 | 3.63 | 4.61 | 3.52 | 1.44 | 2.75 | 5.25 | 2.74 | 5.23 | 1.58 | 4.44 |
| TCTAGTTGGTCACGGAGGTCATACACGACGGGTA | 3.53 | 3.79 | 3.37 | 3.52 | 0.955 | 3.92 | 3.08 | 3.93 | 3.65 | 3.86 | 2.41 | 3.69 | 1.98 | 1.06 | 2.96 | 4.57 | 2.33 | 4.38 | 1.78 | 3.59 |
| TCTCGGAGGACAGGAAAGGTCAGAGCTCGACATC | 2.63 | 3.06 | 1.44 | 2.83 | -0.216 | 3.23 | 0.566 | 2.15 | 2.51 | 1.96 | 1.51 | 0.852 | -0.54 | -0.498 | 2.25 | 3.36 | 0.759 | 3.62 | 0.692 | 3.9 |
| AAAACGAGGGCAATGAGTTGATAGCACGGGTGGC | 0.531 | 0.364 | -0.353 | -0.0182 | -0.657 | 1.55 | 2.02 | 1.44 | 0.0987 | 0.879 | 5.04 | 3.79 | 1.2 | 0.681 | 0.0756 | 1.86 | 4.72 | 0.593 | -0.42 | 2.18 |
| ATCGAAAGGGCGAGGTGAGTATAGAGAAAGGGAA | 0.707 | 0.563 | -0.0358 | 0.463 | 0.173 | 1.38 | 0.612 | 0.445 | 0.457 | 0.394 | -0.0167 | 0.793 | 0.764 | 0.945 | 0.793 | 0.415 | 0.345 | 0.69 | 0.319 | 2.09 |
| CCTTACGGGTCAAGGTCATAGCACGGGTGGTACG | 6.75 | 5.29 | 1.9 | 4.12 | 0.624 | 5.78 | 6.03 | 5.86 | 2.53 | 4.68 | 1.92 | 4.64 | 0.493 | -0.425 | 2.88 | 5.05 | 1.3 | 5.28 | 0.441 | 5 |
| CTCAAAAGGTCGTGCTCAGGTGAGTATACCAAAC | 5.46 | 4.03 | 0.165 | 3.42 | 0.129 | 4.98 | 3.14 | 3.85 | 0.896 | 2.75 | 1.02 | 2.03 | 0.582 | 0.851 | 1.51 | 3.24 | 0.288 | 4.2 | 0.127 | 4.03 |
| CCTAGCAGGCCAATCTGGGTCATTCAAGGCTTGA | 1.16 | 1.52 | -0.318 | 0.813 | -1.03 | 2.54 | 1.18 | 1.73 | -0.272 | 0.958 | 3.81 | 4.05 | -1.11 | -0.944 | 0.0423 | 1.63 | -0.53 | 1.04 | -0.337 | 1.17 |
| GTACCACGGTGAATAGGTCGTTGATGAGTAGGCG | -0.0112 | -0.00221 | -0.237 | -0.365 | -0.842 | 0.664 | 0.525 | 0.597 | -0.227 | 0.557 | -0.0107 | 0.889 | -0.572 | -0.695 | 0.25 | 0.0182 | -0.47 | 0.233 | -0.371 | 0.587 |
| CGAACTAGGTCGGAACAGGACAGTGAAGGATGAT | -0.0248 | -0.452 | -0.434 | -0.642 | -1 | 0.71 | 1.23 | 0.719 | 0.0935 | 0.234 | 4.12 | 3.56 | 0.508 | -0.428 | -0.2 | -0.28 | -0.583 | 0.314 | -0.0866 | 0.543 |
| CTCGAAGGGTCGTGCTCAGGTGAGTATACCAAAC | 2.01 | 1.45 | -0.37 | 1.52 | -0.487 | 2.89 | 0.441 | 1.12 | -0.0599 | 0.72 | -0.253 | 0.525 | -0.515 | 0.0417 | 0.506 | 1.37 | -0.509 | 2.56 | -0.561 | 2.31 |
| TCATATAGGTGAATGCTAGGTGAAAGTCCGATCT | 1.13 | 0.917 | -0.0779 | 0.789 | -0.221 | 2.55 | 2.75 | 3.13 | 3.54 | 3.07 | 6.19 | 5.78 | 1.9 | 1.82 | 1.06 | 0.532 | -0.173 | 1.33 | 0.882 | 1.22 |
| AGAATGATGTTATACGTAGATCAGGGAAGAAAGT | -0.301 | -0.398 | -0.0367 | -0.288 | -0.0572 | -0.192 | 0.88 | -0.156 | 0.198 | -0.0681 | -0.521 | -0.0838 | 1.57 | 1.74 | -0.218 | -0.0656 | 0.403 | -0.276 | -0.0154 | -0.18 |
| TGAATGAGGTTAAAGATCAGGGCACGTGGCGTCG | 2.95 | 2.69 | 0.0826 | 1.81 | 0.456 | 4.53 | 5.69 | 6.11 | 4.67 | 6.24 | 2.37 | 3.82 | 1.31 | 1.27 | 0.587 | 2.32 | 0.062 | 3.3 | 0.14 | 2.41 |
| TATACAGGGTCAAAGGCTAGAGTACGAATGTCGA | 7.16 | 6.17 | 2.74 | 4.84 | 2.57 | 5.93 | 7.9 | 7.07 | 5 | 6.71 | 2.33 | 4.88 | 1.73 | 2.03 | 3.15 | 4.01 | 1.01 | 5.02 | 1.11 | 4.53 |
| AGAACGAGGGCAACGAGTTGATAGCACGGGTGGC | 0.357 | 0.068 | -0.499 | -0.258 | -0.674 | 1.59 | 1.67 | 1.29 | 0.0508 | 0.609 | 3.47 | 3.2 | 0.361 | -0.0508 | -0.253 | 1.49 | 3.88 | 0.217 | -0.868 | 2.23 |
| TCTGCTAGGTCAACGATGGTAAGCTAATCTGCTA | 3.07 | 2.01 | -0.518 | 1.4 | -0.543 | 2.85 | 2.51 | 3.09 | 1.65 | 2.31 | 4.18 | 4.18 | 0.49 | -0.213 | 0.663 | 0.925 | -1.17 | 1.92 | -1 | 4.03 |
| CCTCCGAGGACAGAAGGTCAGAGCTGTCCGCTTT | 1.46 | 1.7 | 0.408 | 1.37 | -0.149 | 1.89 | -0.0299 | 0.869 | -0.46 | 0.274 | -0.16 | 0.312 | -1.35 | -1.76 | 2.39 | 1.76 | 0.0922 | 2.49 | 1.09 | 3.23 |
